From PubChem BioAssay
Most compounds without a hit are left out; they make up all but 6.1% or so of the library.
Luciferase inh = qHTS Assay for Inhibitors of Firefly Luciferase. Luciferin 4-monooxygenase (Photinus pyralis), P08659. purified firefly luciferase, luminescence, 8 min. Potency, µM (top dose mostly 57.1 µM), actives largely listed as inhibitors. 2.2% of 72,000 active. AID 411, 2009; note: nearly all actives have a fitted effect of over 40% in size
Target sequence (P08659 whole entry, looked up): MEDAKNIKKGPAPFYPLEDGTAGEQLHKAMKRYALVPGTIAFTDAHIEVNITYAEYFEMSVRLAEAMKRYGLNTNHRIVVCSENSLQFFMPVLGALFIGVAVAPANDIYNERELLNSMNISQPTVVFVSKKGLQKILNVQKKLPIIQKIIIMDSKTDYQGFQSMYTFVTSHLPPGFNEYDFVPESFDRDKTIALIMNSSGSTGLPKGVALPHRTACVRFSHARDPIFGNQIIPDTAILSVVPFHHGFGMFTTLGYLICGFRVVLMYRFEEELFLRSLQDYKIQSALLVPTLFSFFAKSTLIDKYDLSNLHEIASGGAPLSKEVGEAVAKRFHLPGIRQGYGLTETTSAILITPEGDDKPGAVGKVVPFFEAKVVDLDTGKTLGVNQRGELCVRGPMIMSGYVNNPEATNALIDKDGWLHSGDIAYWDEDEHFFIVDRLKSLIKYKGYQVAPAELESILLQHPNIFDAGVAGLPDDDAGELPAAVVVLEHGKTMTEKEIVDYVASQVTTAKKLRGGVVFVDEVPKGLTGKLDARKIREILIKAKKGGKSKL
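qHTS concentration-response profiling: light output of P. pyralis luciferase with luciferin and 10 uM ATP, imidazole buffer pH 7.2. Read by luminescence after 8-min room-temperature incubation.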
TSHR ag = qHTS Assay for Agonists of the Thyroid Stimulating Hormone Receptor; Thyrotropin receptor (Homo sapiens), P16473; HEK293-CNG-TSHR cells (CNG channel as cAMP sensor), membrane potential dye, cAMP; Potency, µM (titrated, usually from 57.1 µM), usual class: activators; 0.48% of 73,000 active; active = well fitted activation curve with a large enough effect in the main read-out, with a control signal flat, not every such curve was filed as active; inconclusive = small, poorly fitted or top-dose-only effect, or a change in a side signal; inactive = no such curve, though single readings can be large or run the other way; reference of the percent scale not stated here;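 note: the control signal comes from parental cells without the receptor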
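HEK 293 cells stably expressing TSHR and a cAMP-gated CNG channel; parental CNG-only cells as counterscreen. Cells preloaded 60 min with membrane potential dye plus 100 uM RO 20-1724, then compound 30 min; fluorescence read at 590 nm.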
PK Bst = Pyruvate Kinase; Potency, µM; 1.2% of 51,000 active; purified pyruvate kinase, luminescence ATP production; ribose 5-phosphate activator present at AC10; in the data active = potency below about 11 µM; inconclusive = mostly about 12 µM to 25 µM;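 the screen sought inhibitors and activators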
ERK AVP inh = qHTS Assay for Inhibitors of the ERK Signaling Pathway using a Homogeneous Screening Assay | HEK293-V1b, vasopressin-stimulated pERK AlphaScreen | Potency, µM (top dose mostly 57.5 µM), hits mostly inhibitors | 0.99% of 72,000 active | AID 995, 2007; note: nearly all actives have a fitted effect of over 55% in size
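HEK293 cells stably expressing V1b receptor, preincubated 30 min at 37 °C with compound, then stimulated 5 min with 25 nM vasopressin. Phospho-ERK by AlphaScreen SureFire after 5 h RT; normalized to DMSO and vasopressin; AC50 by Hill fit.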
GBA activity = Glucocerebrosidase | 1.1% of 48,000 active | Potency, µM | AID 360, 2006 | purified enzyme, resorufin glucoside fluorescence (screen aimed at inhibitors), 20 min | Lysosomal acid glucosylceramidase (Homo sapiens), P04062; in the data active = potency below about 15 µM; inconclusive = mostly about 16 µM to 33 µM;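 note: the screen sought inhibitors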
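Normal human glucocerebrosidase (0.2 nM final) was assayed with resorufin β-D-glucopyranoside (30 uM final) in 50mM citric acid/KH2PO4, 10mM sodium taurocholate, 0.01% tween-20, pH 5.9. Compounds were titrated; fluorescence (Ex 548, Em 600) read after 20 min at RT.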
HEK293 cAMP ctrl = qHTS Assay for Agonists of the Thyroid Stimulating Hormone Receptor: Activators of Intracellular cAMP Concentrations in Parental HEK 293; parental HEK293 CNG cAMP sensor, membrane potential fluorescence; Potency, µM (highest dose often 57.1 µM), usual class: activators; 2.5% of 73,000 active; AID 938, 2007; note: nearly all actives have a fitted effect of over 55% in size
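Parental HEK 293 cells stably expressing a modified CNG channel (no TSHR) report cAMP rise as membrane depolarization. Membrane potential dye with 100 uM RO 20-1724 was loaded for 60 min at room temperature, then compound added for 30 min; fluorescence read at 590 nm.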
Each line names hits and unclear results; the compound was inactive in the other large screens. Unless noted, calls come from the whole dose curve; as a rule, active = well fitted curve in the direction sought with a large enough effect; inconclusive = small, poorly fitted or top-dose-only effect, or another doubt; inactive = no such curve, though single readings can be large; an effect the other way counts as inactive or inconclusive.

NCCC[C@@](N)(C(=O)O)C(F)F	none (no result: PK Bst, GBA activity)
CCCCCN=c1ccn(Cc2ccccc2)c2ccccc12	Luciferase inh 25µM, TSHR ag inconclusive, ERK AVP inh inconclusive, HEK293 cAMP ctrl 16µM (no result: PK Bst, GBA activity)
COc1ccc(-c2nnc(-c3ccc(N(C)C)cc3)o2)cc1	none
CCC(=O)N1CCCc2cc(S(=O)(=O)N3CCN(c4ncccn4)CC3)ccc21	ERK AVP inh inconclusive (no result: PK Bst, GBA activity)
COc1ccc(NC(=O)Nc2nccs2)cc1	Luciferase inh 13µM (no result: TSHR ag)
O=C(Nc1cccc(S(=O)(=O)C(F)F)c1)c1ccc(Cl)c(S(=O)(=O)N2CCOCC2)c1	ERK AVP inh 12.6µM (no result: TSHR ag)
Cc1cccc(N2CCN(C(=O)c3ccc(CS(=O)(=O)c4ccccc4C)o3)CC2C)c1 (stereo not given)	TSHR ag inconclusive, ERK AVP inh inconclusive, GBA activity inconclusive, HEK293 cAMP ctrl 25.1µM
Cc1ccc(S(=O)(=O)Oc2ccc(N=Nc3ccc(-c4ccc(N=Nc5c(O)ccc6cc(S(=O)(=O)O)cc(S(=O)(=O)O)c56)c(C)c4)cc3C)cc2)cc1	ERK AVP inh 25µM (no result: Luciferase inh, PK Bst, GBA activity)
Cc1ccc(-c2nnc(SCC(=O)O)n2N)cc1	none
CCC12CN3CC(CC)(CN(C1)C3c1ccc(OC(C)C)cc1)C2=O (stereo not given)	GBA activity 4.26
COc1ccccc1Nc1nnc(SCC(=O)N2CCCC2)s1	none
Cn1c(NCc2cccc(Br)c2)nc2ccccc21	ERK AVP inh 32µM
CCOC(=O)c1c(C)n(C)c2ccc(O)c(CN3CCCCC3)c12	none (no result: TSHR ag, ERK AVP inh, GBA activity, HEK293 cAMP ctrl)
Cn1cccc1Cc1nnc(SCC(=O)N2CCc3ccccc32)n1CCc1ccccc1	ERK AVP inh 16µM (no result: PK Bst, GBA activity)
CCC(=O)N1CCCc2cc(S(=O)(=O)N3CCN(c4ccccc4F)CC3)ccc21	TSHR ag inconclusive, HEK293 cAMP ctrl 25µM (no result: PK Bst, GBA activity)
Cc1ccc(N=Nc2c(O)ccc3cc(S(=O)(=O)O)ccc23)cc1	none (no result: PK Bst, GBA activity)
COc1ccc(-c2nnc(-c3ccc(N)cc3)o2)cc1	Luciferase inh 7.94µM, PK Bst 3.27
O=C(O)c1ccc(SSc2ccc(C(=O)O)cn2)nc1	none (no result: PK Bst, GBA activity)
COC(=O)[C@@]1(Cc2ccc(F)cc2)[C@H]2c3cc(C(=O)N(C)C)n(Cc4ccc(O)c(OC)c4)c3C[C@H]2CN1C(=O)c1ccccc1	TSHR ag inconclusive, HEK293 cAMP ctrl inconclusive (no result: Luciferase inh, PK Bst, GBA activity)
CCCCCCN(C(=O)CCCCCN1C(=O)NC(c2ccc3ccccc3c2)C(C(=O)OCc2ccccc2)=C1C)C(C(=O)NCCCC)c1ccc(OCC(=O)OC)c(C(=O)OC)c1 (stereo not given)	none (no result: Luciferase inh, PK Bst, GBA activity)
CCOC(=O)c1c(-c2ccc(C)o2)csc1NC(=O)CSc1nncs1	TSHR ag inconclusive, HEK293 cAMP ctrl 25µM
CCc1cc2c(nc1CC)CCN(CC/C(C)=N/O[C@@H]1O[C@H](COC(C)=O)[C@H](OC(C)=O)[C@H](OC(C)=O)[C@H]1OC(C)=O)C2	none (no result: PK Bst, GBA activity)
COC(=O)[C@@]1(Cc2ccc(F)cc2)[C@H]2c3cc(C(=O)N(C)C)n(Cc4ccc(OC)c(OC)c4)c3C[C@H]2CN1C(=O)c1ccccc1	TSHR ag inconclusive, HEK293 cAMP ctrl 16µM (no result: Luciferase inh, PK Bst, GBA activity)
COc1ccc(OC)c(C(c2nnnn2C2CCCC2)N2CCN(c3ccc(F)cc3)CC2)c1 (stereo not given)	TSHR ag inconclusive, HEK293 cAMP ctrl inconclusive (no result: GBA activity)
COc1ccc(-c2nnc(SCC(=O)c3ccc(C)o3)o2)cc1	none
COc1ccc(C)cc1NC(=O)c1ccc2c(c1)OCO2	TSHR ag inconclusive, HEK293 cAMP ctrl inconclusive
CCOC(=O)CNC(=O)c1cnn2cccnc12	none
COCCn1nnnc1C(c1ccc(OC)c(OC)c1)N1CCN(c2nc3ccccc3s2)CC1 (stereo not given)	GBA activity 6
N#CCCn1c(=O)c(CCc2ccccc2)nc2cnc(Nc3ccccc3)nc21	TSHR ag inconclusive, HEK293 cAMP ctrl inconclusive (no result: PK Bst, GBA activity)
COC(=O)[C@@]1(Cc2ccc(F)cc2)[C@H]2c3cc(C(=O)N4CCCC4)n(Cc4ccccc4)c3C[C@H]2CN1C(=O)c1ccccc1	TSHR ag inconclusive, HEK293 cAMP ctrl inconclusive (no result: Luciferase inh, PK Bst, GBA activity)
